Test results: PubChem BioAssay (NCATS)
Records with an inconclusive call do not appear. Active and inactive are the calls of the source. Unless noted, the call rests on the fitted dose curve; in most records, active means well fitted cell-killing curve with a large enough effect; inconclusive means small, poorly fitted or top-dose-only effect, or effect the other way; inactive means no such curve, though single readings can be large or run the other way.

Assays:
[1] = Quantitative High-Throughput drug screen in 47 multiple myeloma cell lines against the NCATS MIPE library collection: PE2_PLB cell viability assay (AID 1919869); further: nearly all actives have a fitted effect of over 35% in size; further: potency means the concentration at half of the fitted maximal effect
Summary of the method: (§1)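 MIPE 4.0 approved/investigational drugs; 500 cells/well; 48 h 37 °C humidified 5% CO2; CTG luminescence readout; DMSO = 100%, media = 0% viability.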

[2] = Quantitative High-Throughput drug screen in 47 multiple myeloma cell lines against the NCATS MIPE library collection: PCM6_Riken cell viability assay (AID 1919870); further: nearly all actives have a fitted effect of over 30% in size; further: potency means the concentration at half of the fitted maximal effect
Summary of the method: as §1

[3] = Quantitative High-Throughput drug screen in 47 multiple myeloma cell lines against the NCATS MIPE library collection: OPM2_DSMZ cell viability assay (AID 1919872); further: nearly all actives have a fitted effect of over 30% in size; further: potency means the concentration at half of the fitted maximal effect
Summary of the method: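 Luminescent ATP measurement with CellTiter-Glo gives viability, scaled between DMSO-only wells (100%) and media-only wells (0%). Cells, 500 per well, faced library compounds for 48 hours at 37C.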

[4] = Quantitative High-Throughput drug screen in 47 multiple myeloma cell lines against the NCATS MIPE library collection: KMS11_JCRBsus cell viability assay (AID 1919873); further: nearly all actives have a fitted effect of over 50% in size; further: potency means the concentration at half of the fitted maximal effect
Summary of the method: as §1

[5] = qHTS drug screen for cell cycle checkpoint inhibitors in PARPi-resistant BRCA-mutant ovarian cancer cell lines. (AID 1963452; calls by dose curve); details: PEO1/OlaR viability, CellTiter-Glo luminescence, 96 h, stronger effect = lower value
Summary of the method: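 PEO1, PEO4 and PEO1/OlaR ovarian cancer cells, 600 per well, exposed 96 h at 37C to a dilution series. Viability read by CellTiter-Glo luminescence, normalized to DMSO and empty wells; activity summarized as Z-AUC.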

[6] = qHTS for identification of novel therapeutic agents for treatment of microphthalmiaassociated transcription factor (MiT) renal cell carcinoma (RCC) (AID 1963991); details: CellTiter-Glo, 48 h, stronger effect = lower value
Summary of the method: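 Curves over 11 concentrations were fitted to CellTiter-Glo luminescence, scaled between empty wells (0%) and DMSO (100%) viability. Cells were UOK109, UOK124 and UOK145 TFE3-fusion RCC lines at 500/well, exposed 48 hours at 37 C.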

[7] = Quantitative High-Throughput drug screen in 47 multiple myeloma cell lines against the NCATS MIPE library collection: KMS28BM_JCRB cell viability assay (AID 1919874); further: nearly all actives have a fitted effect of over 35% in size; further: potency means the concentration at half of the fitted maximal effect
Summary of the method: as §1

[8] = Quantitative High-Throughput drug screen in 47 multiple myeloma cell lines against the NCATS MIPE library collection: RPMI8226_ATCC cell viability assay (AID 1919871); further: nearly all actives have a fitted effect of over 30% in size; further: potency means the concentration at half of the fitted maximal effect
Summary of the method: as §1

[9] = measured here: PEO1 parental Z-AUC
[10] = TFE3-RCC UOK109 viability, measured here: UOK109 Z-AUC
[11] = TFE3-RCC viability, measured here: UOK124 Z-AUC
[12] = TFE3-RCC viability, measured here: UOK145 Z-AUC

| SMILES | Potency [1] | Potency [2] | Potency [3] | Potency [4] | Z-AUC [5] | Z-AUC [5, 9] | Z-AUC ([5]; measured here: PEO4 Z-AUC) | z-score [6, 10] | z-score [6, 11] | z-score [6, 12] | Potency [7] | Potency [8] |
| --- | --- | --- | --- | --- | --- | --- | --- | --- | --- | --- | --- | --- |
| CC1=CC(=O)c2ccccc2C1=O | 4.18 µM (active) | 18.7 µM (active) | 20.9 µM (active) | 18.7 µM (active) | 0.899 (inactive) | 0.394 | 0.252 | – | – | – | – | – |
| CN1CCN(c2c(F)cc3c(=O)c(C(=O)O)cn(CCF)c3c2F)CC1 | inactive | inactive | inactive | – | – | – | – | 1.29 | -0.24 | 0.785 | – | – |
| O=P(O)(O)C(O)(Cc1cccnc1)P(=O)(O)O | inactive | inactive | inactive | inactive | 0.331 (inactive) | 0.503 | 0.956 | 0.388 | 0.644 | 0.537 | – | – |
| CCCCCCNC(=O)n1cc(F)c(=O)[nH]c1=O | inactive | inactive | inactive | – | 1.08 (inactive) | 0.601 | 0.733 | – | – | – | – | – |
| Cc1cccc(N(C)C(=S)Oc2ccc3ccccc3c2)c1 | inactive | – | inactive | – | 0.688 (inactive) | 0.339 | 0.795 | – | – | – | inactive | – |
| CCOC(=O)c1ccc(OC(=O)CCCCCN=C(N)N)cc1 | inactive | inactive | inactive | inactive | 1.08 (inactive) | 1.13 | 0.861 | 0.377 | 0.137 | -0.125 | inactive | – |
| CC1(C)[C@H](C(=O)O)N2C(=O)C[C@H]2S1(=O)=O | inactive | – | inactive | inactive | – | – | – | – | – | – | inactive | inactive |
| CC(C)(C)C(=O)OCOP(=O)(COCCn1cnc2c(N)ncnc21)OCOC(=O)C(C)(C)C | 0.187 µM (active) | – | 23.5 µM (active) | 23.5 µM (active) | 0.383 (inactive) | 0.013 | -0.0203 | – | – | – | 11.8 µM (active) | 18.7 µM (active) |
| CO[C@@]12[C@H](COC(N)=O)C3=C(C(=O)C(C)=C(N)C3=O)N1C[C@@H]1N[C@@H]12 | 20.9 µM (active) | 20.9 µM (active) | 26.4 µM (active) | 2.96 µM (active) | 0.952 (inactive) | 0.894 | 1.04 | – | – | – | – | – |
| NS(=O)(=O)c1cc2c(cc1Cl)NC(C(Cl)Cl)NS2(=O)=O (stereo not drawn) | inactive | – | inactive | inactive | 0.208 (inactive) | 0.729 | 0.959 | 0.286 | 0.327 | 0.519 | inactive | inactive |
| Nc1[nH]c(=O)ncc1F | inactive | – | inactive | inactive | 1.66 (inactive) | 1.6 | 1.51 | 0.532 | 0.978 | 0.221 | inactive | – |
| CC(=O)[C@H]1CC[C@H]2[C@@H]3CC=C4C[C@@H](O)CC[C@]4(C)[C@H]3CC[C@]12C | inactive | inactive | inactive | inactive | 1.05 (inactive) | 0.974 | 0.706 | 0.424 | 0.52 | 0.375 | inactive | – |
| Cc1ncc([N+](=O)[O-])n1CCO | – | inactive | inactive | – | – | – | – | – | – | – | inactive | – |
| COc1cc2c(Nc3ccc(Br)cc3F)ncnc2cc1OCC1CCN(C)CC1 | – | – | – | – | 0.231 (inactive) | 0.081 | -0.0991 | – | – | – | – | 23.5 µM (active) |
| NC(=O)c1cccnc1 | inactive | – | – | inactive | 1.48 (inactive) | 1.33 | 1.21 | 0.739 | 0.417 | -0.282 | – | – |
| CCC(C)(C)c1ccc(CC(C)CN2C[C@@H](C)O[C@@H](C)C2)cc1 (stereo partly drawn) | – | – | inactive | – | 0.498 (inactive) | 0.321 | 0.288 | 0.00856 | 0.0457 | 1.19 | – | – |
| CN(C)CCc1c[nH]c2ccc(C[C@H]3COC(=O)N3)cc12 | – | inactive | inactive | inactive | – | – | – | 0.402 | -0.14 | 0.58 | – | inactive |
| NC1(c2ccc(-c3nc4ccn5c(=O)[nH]nc5c4cc3-c3ccccc3)cc2)CCC1 | – | 1.66 µM (active) | – | 5.26 µM (active) | 0.493 (inactive) | 0.0138 | -0.184 | – | – | – | – | 1.05 µM (active) |
| CN(Cc1cc(Br)cc(Br)c1N)C1CCCCC1 | – | – | inactive | inactive | 1.09 (inactive) | 1.12 | 1.04 | 1.13 | 0.389 | 1.53 | – | – |
| COc1c(N2CCNC(C)C2)c(F)cc2c(=O)c(C(=O)O)cn(C3CC3)c12 (stereo not drawn) | – | inactive | inactive | inactive | 0.833 (inactive) | 0.836 | 0.282 | 0.46 | 0.931 | 0.897 | inactive | inactive |
| Cc1c(-c2ccc(O)cc2)n(Cc2ccc(OCCN3CCCCCC3)cc2)c2ccc(O)cc12 | – | – | – | – | 1.04 (inactive) | 0.798 | 0.376 | 0.552 | 0.408 | 0.653 | – | – |
